Laboratory results reported in PubChem BioAssay AID504339 (National Center for Advancing Translational Sciences (NCATS), 2011).
Screen size: about 390,000 compounds; about 17,000 (4.4%) were called active. Inconclusive results (about 8%) are left out. The sample holds actives, similar compounds and a random draw of the others, so the mix is not that of the screen. The call rests on the fitted dose curve; in most records, active means well fitted inhibition curve with a large enough effect; inconclusive means small, poorly fitted or top-dose-only effect; inactive means no such curve, though single readings can be large or run the other way.

Biological target: Lysine-specific demethylase 4A (Homo sapiens) (UniProt O75164)
Test: qHTS Assay for Inhibitors of JMJD2A-Tudor Domain; further: nearly all actives have a fitted effect of over 50% in size
Conditions: AlphaScreen JMJD2A-Tudor / H3K4me3 peptide binding; series mostly up to 114 µM
On the % scale 0 is the no-effect control and ±100 the full control effect; potency means the concentration at half of the fitted maximal effect.

Chain of Lysine-specific demethylase 4A (Homo sapiens) (O75164 whole entry, looked up, the tested form may be a part): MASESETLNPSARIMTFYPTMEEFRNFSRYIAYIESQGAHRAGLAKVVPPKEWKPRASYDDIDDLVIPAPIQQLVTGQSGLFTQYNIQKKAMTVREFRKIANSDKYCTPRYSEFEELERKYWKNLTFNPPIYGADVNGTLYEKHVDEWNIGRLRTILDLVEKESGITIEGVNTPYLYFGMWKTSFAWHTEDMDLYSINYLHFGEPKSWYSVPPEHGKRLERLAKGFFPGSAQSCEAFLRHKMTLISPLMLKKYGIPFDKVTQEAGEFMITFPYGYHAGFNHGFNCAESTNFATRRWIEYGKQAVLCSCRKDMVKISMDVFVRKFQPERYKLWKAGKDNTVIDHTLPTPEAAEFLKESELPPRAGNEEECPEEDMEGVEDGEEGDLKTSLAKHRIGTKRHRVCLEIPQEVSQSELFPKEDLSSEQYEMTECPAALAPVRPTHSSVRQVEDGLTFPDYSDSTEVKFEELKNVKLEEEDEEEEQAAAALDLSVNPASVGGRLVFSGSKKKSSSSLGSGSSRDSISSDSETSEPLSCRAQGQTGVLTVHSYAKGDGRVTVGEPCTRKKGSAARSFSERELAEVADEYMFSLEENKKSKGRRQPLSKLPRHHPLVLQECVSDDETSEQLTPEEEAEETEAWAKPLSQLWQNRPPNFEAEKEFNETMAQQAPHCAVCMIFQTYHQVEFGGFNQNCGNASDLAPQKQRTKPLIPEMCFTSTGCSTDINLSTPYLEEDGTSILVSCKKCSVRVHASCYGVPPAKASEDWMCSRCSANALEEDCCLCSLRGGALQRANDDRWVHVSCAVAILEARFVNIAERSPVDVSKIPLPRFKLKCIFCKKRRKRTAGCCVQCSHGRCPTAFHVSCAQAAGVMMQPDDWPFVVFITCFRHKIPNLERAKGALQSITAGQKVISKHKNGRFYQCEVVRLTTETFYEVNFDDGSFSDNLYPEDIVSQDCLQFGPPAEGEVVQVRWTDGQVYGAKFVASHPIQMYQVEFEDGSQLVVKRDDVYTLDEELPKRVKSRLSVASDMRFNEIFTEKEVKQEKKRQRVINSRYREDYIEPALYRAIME

Potency, inactive:
Cc1cc2c(cc1C)C(c1cccc(OC(C)C)c1)CC(=O)N2 (centres undefined)
CCCN1CCN(CCCNC(=O)c2cnn(-c3ccc(C)cc3)c2-n2cccc2)CC1
Cc1ccc(C)c(N2CCN(c3ccc4cc(S(=O)(=O)N5CCC(C)CC5)ccc4n3)CC2)c1
CCc1cccc(NC(=O)c2cc(-c3ccccc3)n[nH]2)c1
OCCNCc1cccc(OCc2ccccc2Cl)c1
COc1ccc(CC(=O)NCCc2sc3nc(-c4ccc(OC)cc4)nn3c2C)cc1
Cc1ccc(NC(=O)c2oc3ccc(S(=O)(=O)N4CCCCC4)cc3c2C)cc1Cl
CC(C)(C)OC(=O)N1CCC(NC(=O)c2[nH]cnc2C(=O)N[C@@H](Cc2ccccc2)C(=O)OCc2ccccc2)CC1
Oc1ccc(-n2nnnc2SCc2c(F)cccc2Cl)cc1
COc1ccc(-c2c(C)nn3c(N4CCC(C(=O)NCCC(C)C)CC4)cc(C)nc23)cc1OC
O=C(C1CCC1)N1CCN(c2ccccc2)CC1
COCCCn1c(SCC(=O)NC2CCCC2)nnc1-c1ccccc1
COc1ccc(CC(=O)Nc2ccccc2NC(=O)c2ccco2)cc1OC
CN1CCN(/N=C/c2ccc(C#N)cc2)CC1
CCOc1ccc(CNC(=O)c2cccc(Nc3nc4ccccc4n4nnnc34)c2)cc1OC
COc1ccc(CNc2nc(-c3ccccc3)nn2C(=O)c2ccccc2OC)cc1
COc1cc(Br)cc2cc(S(=O)(=O)c3ccccc3)c(=O)oc12
Cc1ccc(NC(=O)Cn2nnc3sc4c(c3c2=O)CCC(C)C4)cc1 (centres undefined)
COc1ccc(Cl)cc1C(=O)Nc1ccc(N(C)C(C)=O)cc1
COc1cc(NS(=O)(=O)c2ccc3c(c2)OCC(C(=O)N2CCCC2)O3)cc(OC)c1 (centres undefined)
COc1ccc(S(=O)(=O)Nc2ccc3cn[nH]c3c2)cc1[N+](=O)[O-]
CCn1c(COc2c(C)cccc2C)nnc1SCc1nc2ccccc2c(=O)[nH]1
O=C(CC(=O)c1cccnc1)c1ccccc1
CCOc1ccc(OCC)c(NC(=O)c2cc(C)nc3c2c(C)nn3-c2cccc(Cl)c2C)c1
CCC(=O)N1CCc2cc(S(=O)(=O)NCCC(=O)Nc3cccc(C)c3C)ccc21
Cc1cccc(C(=O)OC(C)CN2CCCC2)c1 (centres undefined)
Cc1ccc(/C=C(\C#N)C(=O)Nc2cc(C)ccc2C)cc1
O=S(=O)(NCCc1ccncc1)c1ccccc1
CCCS(=O)(=O)Nc1cccc(-c2cn3ccsc3n2)c1
Cc1ccc(CNC(=O)C2(C(F)(F)F)C/C(=C\CCO)CCCO2)o1 (centres undefined)
COc1ccc(N2CCN(c3cc(C)nc4nncn34)CC2)cc1
CCOC(=O)c1ccccc1NC(=O)c1nn(-c2ccc(OC)c(Cl)c2)c(=O)c2c1c1ccccc1n2C
O=C(Nc1ccccc1F)C(c1ccccc1)N1Cc2ccccc2C1=O (centres undefined)
CCOC(=O)c1ccc(NC(=O)C2CC(=O)NC(=Nc3ccc(C)c(C)c3)S2)cc1 (centres undefined)
CCCc1cc(-c2n[nH]c(=S)n2Cc2ccccc2)cs1
COc1ccc(CC(=O)Nc2nc3n(n2)C(c2ccccc2)CC(=O)N3)cc1OC (centres undefined)
O=C(CNC(=O)c1ccc(Cl)c(C(F)(F)F)c1)OC(C(=O)Nc1cc(C(F)(F)F)ccc1Cl)c1ccccc1 (centres undefined)
O=C(CN1C(=O)c2cccc3cccc(c23)C1=O)N1CCCCC1
CCC(=O)N1CCc2cc(S(=O)(=O)NC(CC(C)C)C(=O)NCCc3cccc(C)c3)ccc21 (centres undefined)
O=S(=O)(NC1CC1)c1ccc(Cl)cc1
CCc1ccc(NC(=O)c2ccc(Cn3cc([N+](=O)[O-])cn3)cc2)cc1
COc1cc(CNCc2cccs2)cc(Br)c1OC
CCCCN(C(=O)C1CCC1)c1c(N)n(Cc2ccccc2)c(=O)[nH]c1=O
CCN(CCCNC(=O)Cn1ncc2c3ccccc3n(C)c2c1=O)Cc1ccccc1
COc1ccc2oc(-c3ccc(C)c(NC(=O)c4sc5ccccc5c4Cl)c3)nc2c1
CC(C(=O)O)n1cnc2sc3c(c2c1=O)CCCC3 (centres undefined)
Cc1cccc(NC(=O)Cn2nc(-c3ccc(Cl)cc3)c3ccccc3c2=O)c1
Cc1nc2ccc(S(=O)(=O)NC(C(=O)NCc3ccccc3Cl)C(C)C)cc2s1 (centres undefined)
Cc1ccc(NC(=O)CCN2C(=O)c3ccccc3C2=O)cc1C
CC(=O)OCC(NC(=O)C(Cc1ccccc1)NC(=O)OC(C)(C)C)C1OC(n2ccc(=O)[nH]c2=O)C(OC(C)=O)C1OC(C)=O (centres undefined)
CCNC(=S)NNC(=O)C1CCN(Cc2ccccc2)CC1
CCc1cccc(-n2nnc(-c3nsc(NC(=O)c4ccc(C)cc4)n3)c2C)c1
COc1cccc(CNC(=O)Cc2csc3nc(-c4ccccc4)cn23)c1
Cc1cc(NC(=O)COc2ccccc2C#N)no1
CCN(CC)S(=O)(=O)c1ccc2c(c1)N(CC(=O)NCc1ccccc1)C(=O)CS2
CC1CCCN(S(=O)(=O)c2ccc3[nH]c(=O)cc(C(=O)NCCc4ccc(Cl)cc4)c3c2)C1 (centres undefined)
Cc1cccc(C(C)C)c1NC(=O)C(NS(=O)(=O)c1cccc2nsnc12)c1ccccc1 (centres undefined)
CCN1CCN(C(c2ccc(C)cc2)c2c(O)cc(C)n(Cc3ccco3)c2=O)CC1 (centres undefined)
Cc1cccc(-n2c(SCC(N)=O)nc3c(oc4ccccc43)c2=O)c1
COc1ccc(N(C(=O)c2cccnc2)S(=O)(=O)c2ccc(OC)c(OC)c2)cc1
CCc1ccc(NC(=O)CCCc2nnc3n(CCCOC)c(=O)c4sccc4n23)cc1
CNC(=S)Nc1ccc([N+](=O)[O-])cc1
COc1ccc(S(=O)(=O)NCc2cccn2Cc2cccc(C)c2)cc1Cl
Cc1cccc(C)c1NC(=S)N1CCCCCC1
O=C(Nc1nnc(-c2ccccc2F)s1)c1ccccc1F
O=C(c1ccco1)N(Cc1nc2ccccc2c(=O)[nH]1)C1CCCC1
Cc1cccc(C2CC(=O)Oc3c2c(=O)n(C)c2ccccc32)c1 (centres undefined)
O=C(N/N=C/c1ccccn1)C12CC3CC(CC(C3)C1)C2
CN1CCN(c2ccc(S(=O)(=O)N3CCOCC3)cc2NC(=O)CCc2ccccc2)CC1
COc1ccc(CCN2C(=O)c3oc4cc(C)cc(C)c4c(=O)c3C2c2ccccc2F)cc1OC (centres undefined)
CCOc1ccc(C(=O)c2cn(Cc3ccc(F)cc3)c3ccc(F)cc3c2=O)cc1
COc1cc(NC(=O)CSc2nc3nc(C)c(Cc4ccc(C)cc4)c(C)n3n2)cc(OC)c1OC
O=C(CSc1nnc(-c2ccccc2F)o1)Nc1cccc(C(F)(F)F)c1
CN1CCN(CCCCOc2cccc3ccccc23)CC1
COc1cccc(NC(=O)CSc2cc(=O)n(C)c3ccc(Cl)cc23)c1
CCc1ccccc1NS(=O)(=O)c1ccc2nc(-c3ccccc3)[nH]c2c1
Cc1ccc(-n2ncc3c(N4CCC(C(N)=O)CC4)ncnc32)cc1
Cc1cc(NC(=O)[C@H](C)NC(=O)c2ccco2)ccc1Br

Potency, active:
Cc1ccc(NC(=O)c2cc(-c3ccc(C)o3)nc3ccccc23)nc1 35.5 µM
COc1ccc(-c2c(-c3cc(OC)cc(OC)c3)n(C)c3ccc(-c4ccn[nH]4)cc23)cc1 22.4 µM
CCc1nc(-c2cc(S(=O)(=O)N3CCN(c4ccc(OC)cc4)CC3)ccc2OC)no1 79.4 µM
O=c1ccc2c(-c3ccccc3S(=O)(=O)O)c3ccc(O)c(O)c3oc-2c1O 0.708 µM
Cn1c(COc2ccc(Cl)cc2)nc2ccccc2c1=O 28.2 µM
CC(C)c1ccc(C2CC(=O)N3CN(C4CCCCC4)CSC3=C2C#N)cc1 (centres undefined) 25.1 µM
O=C(C1=C(O)C(=O)N(c2ncccn2)C1c1cccs1)c1ccco1 (centres undefined) 20 µM
COc1cc(C2C(C(=O)c3ccc(C)o3)=C(O)C(=O)N2CCc2ccccc2)ccc1O (centres undefined) 17.8 µM
COC(=O)c1ccc(COc2ccc(/C=C/C(=O)c3ccc(OC)c(CSCC(=O)O)c3)cc2OC)cc1 50.1 µM
Cc1cc(-c2n[nH]c(=S)n2/N=C/C(Br)=C/c2ccccc2)n[nH]1 56.2 µM
Cc1ccc(/C=N\n2c(-c3ccccc3)n[nH]c2=S)s1 50.1 µM
C#CCOCCOCCOCCNc1nc(N2CCN(C(=O)CCCCCCCCCCNC(=O)[C@H](CCCCN)n3cc(C)nn3)CC2)nc(N2CCN(C(=O)CCCCCCCCCCNC(=O)[C@H](CO)n3cc(CCCSC)nn3)CC2)n1 56.2 µM
COc1ccc(NC(=O)CN(C)C(=O)c2cc(-c3ccc(C)o3)nc3ccccc23)cc1 89.1 µM
Cc1cccc(N2CCN(C3=C(c4ccccc4)C(=O)c4ccccc43)CC2)c1C 5.62 µM
Cc1ccc(-c2nc(=N)sn2Cc2ccccc2)cc1 4.47 µM
Cc1cc2c(cc1C)NC1(C[C@H]3CCC(=O)N4CC[C@@H](C1)[C@@H]34)C(=NC(C)(C)CC(C)(C)C)N2 (some centres undefined) 15.8 µM
c1ccc2cc(OCCN3CCCC3)ccc2c1 7.94 µM
CCN1CCN(C(c2cccnc2)c2cc(Cl)c3cccnc3c2O)CC1 (centres undefined) 17.8 µM
Cc1cc(C)c(S(=O)(=O)N2CCOCC2)cc1C 11.2 µM
CCn1c(=S)[nH]c2cc(S(=O)(=O)N3CCOCC3)ccc21 17.8 µM

Activity change, negative = inhibition, inactive:
CCC(CC)NC(=O)/C=C/c1cccc([N+](=O)[O-])c1 6.03% [at 57.1 µM]
